This note sets out measurements from PubChem BioAssay (NCATS).

Records with an inconclusive call do not appear. Values without a mark were called inactive. The source made the active and inactive calls. The call rests on the fitted dose curve; in most records, active means well fitted cell-killing curve with a large enough effect; inconclusive means small, poorly fitted or top-dose-only effect; inactive means flat fitted curve, though single readings scatter.
On the % scale 0 is the no-effect control and ±100 the full control effect; potency means the concentration at half of the fitted maximal effect.

This assay in a line: HepG2 cells viability qHTS for Zika virus inhibitors (AID 1347168). Particulars: Zika counter-screen; series mostly up to 45.9 µM; activity change, negative = cytotoxicity: at the top concentration. The source says: Avindra Nath, Ph.D., National Institute of Neurological Disorders and Stroke (NINDS), Bethesda, MD
Radhakrishnan Padmanabhan, Ph.D., Georgetown University (GU), Washington D.C.
Zika Virus causes congenital defects, including microcephaly and is associated with Guillain-Barre syndrome, eningoencephalitis and myelitis in infected adult. […] Using a target-based approach, we hope to establish a screening paradigm to uncover novel, cell-active NS2B-NS3 protease (Zika Virus) specific inhibitors from NCATS' collection of small molecules using qHTS.
Four assay panel was created to identify potential Zika Virus inhibitors. Namely, (1) GU unlinked NS2B-NS3 AMC tagged protease qHTS, (2) GU unlinked NS2B-NS3 Rhodamine tagged protease qHTS, (3) NINDS linked NS2B-NS3 AMC tagged protease qHTS, (4) NINDS linked NS2B-NS3 Rhodamine tagged protease qHTS. Identified inhibitors were screened against the Vero and HepG2 cell viability assays using CellTiter Glo to exclude cytotoxic compounds.
Early Translation Branch (ETB)
National Center for Advancing Translational Sciences (NCATS), Rockville, MD
National Institute of Health (NIH), Bethesda, Maryland
Vero and HepG2 Cell Viability Assay:
Vero and HepG2 cell cytotoxicity were determined using a luminescent readout with CellTiter Glo reagent (Promega, Madison, WI), which is based on measuring the ATP content within cells. Briefly, 4 microL of Vero or HepG2 cells at 2.5 x 10^5 cells/mL in DMEM containing 4% FBS were dispensed into 1536-well solid bottom tissue treated white plate using a Multidrop Combi dispenser (Thermo Scientific). Plates were incubated at 37 degrees C, 95% humidity, and 5% CO2 overnight to allow for cell attachment. Compounds were dissolved in DMSO at different concentrations and transferred via pintool (Wako Automation), for a final concentration of 0.029 µM - 57 microM. Plates were again incubated for 24 to 48 hours, followed by a 2 microL addition of CellTiter Glo. Finally, plates were incubated for 30 minutes at 37 degrees C and 5% CO2 before being read on a ViewLux (Perkin Elmer) for luminescence.
On to `CN1CCC(CNc2ccc3ncc(-c4cccc(OC(F)(F)F)c4)n3n2)CC1`, for which the Potency is 11.7 µM (active).
Take `N#Cc1c(O)c2c(-c3ccc(-c4ccccc4O)cc3)csc2[nH]c1=O`: the Potency entry was “inactive”.
Take `Cc1ccc(C(=O)Nc2cccc(C(F)(F)F)c2)cc1-c1ccc2nc(NCCN3CCOCC3)ncc2c1`: the Potency was 8.27 µM (active).
Consider `Cc1c(C)n(Cc2ccc(-c3ccccc3C(=O)O)cc2)c2ccc(C(=O)N[C@@H](C)c3ccc([N+](=O)[O-])cc3)cc12`, for which the “activity change, negative = cytotoxicity” value is 15.1%.
In the case of `CCOC(=O)C1=C(C)NC2=C(C(=O)CC(C)(C)C2)C1c1ccc(-c2ccccc2)cc1` (stereo unspecified), the “activity change, negative = cytotoxicity” value was -6.14%.
As for `O=C(O)C1(Cc2cccc(Nc3nccs3)n2)CCC(Oc2cccc(Cl)c2F)CC1` (stereo unspecified), the “activity change, negative = cytotoxicity” value was -6.67%.
For the compound `CC(C)c1ccccc1Cc1cc(C(=O)Nc2ccc(S(=O)(=O)c3ccccc3C(C)(C)C)cc2)c(O)c(O)c1O`, the “activity change, negative = cytotoxicity” value was -8.19% [at 91.6 µM].
For the compound `CCS(=O)(=O)c1cccc(-c2cc(C(=O)NC3CCN(C)CC3)c(C)c3[nH]c4ncc(C)cc4c23)c1`, the Potency is 20.8 µM (active).
For `C[C@@]12O[C@@H](C[C@]1(O)CO)n1c3ccccc3c3c4c(c5c6ccccc6n2c5c31)CNC4=O`, the Potency was 16.5 µM (active).
For `CCN1CCN(Cc2ccc(-c3cc4c(N[C@H](C)c5ccccc5)ncnc4[nH]3)cc2)CC1`, the Potency was 38 µM (active).
For `COc1cc(C(=O)NS(=O)(=O)c2ccccc2C)ccc1Cc1cn(C)c2ccc(NC(=O)OC3CCCC3)cc12`, the “activity change, negative = cytotoxicity” value is 0.451%.
